Screening results from PubChem BioAssay.
Rows were chosen to be rich in hits. Some 2.1% of all compounds tested hit in one or more screens of this group.
D2 PAM-1 = positively modulates the human D2 dopamine receptor allosterically | P14416 | HEK293 T-REx D2, calcium flux, EC20 dopamine potentiation | potentiation, % at 10 µM | hit rate 0.34% among 340,000 | AID 485347;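 active means potentiation over 3 SD above the plate norm, cut at about 30% in these data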; further: 0% is about no effect
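Primary screen. Calcium kinetics in induced HEK293 T-REx D2 cells: compound pre-addition 180 s, EC20 dopamine, 180 s more.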
D2 PAM-2 = positive allosteric modulators of human D2 dopamine receptor; P14416; DiscoveRx D2 beta-arrestin cells, luminescence, 90 min; 100% = 57 uM dopamine signal; potentiation, % (test concentration not listed); hit rate 0.23% among 360,000; AID 624464; in the data active means potentiation above about 50%; inconclusive means mostly about 30% to 49%
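D2 cells co-treated with compound plus 50 nM dopamine (EC20) for 90 min at 37 deg C to detect potentiation. Beta-arrestin recruitment was read as enzyme-fragment luminescence after 1 h at ambient temperature. Full response was set by 57 uM dopamine.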
D2 ag-1 = human D2 receptor agonism in beta-arrestin assay. hit rate 0.084% among 360,000. activation, % (test concentration not listed). AID 624465. P14416. DiscoveRx PathHunter D2 beta-arrestin, luminescence, 90 min; 100% = 57 uM dopamine signal; in the data active means activation above about 40%; inconclusive means between about 15% and that limit
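Agonist mode: compounds alone added to overnight-plated D2 PathHunter cells for 90 min at 37 C, with 57 uM final dopamine (EC100) defining full response. Beta-arrestin recruitment detected by chemiluminescent reagent, read after 1 h at ambient temperature.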
D2 ag-2 = agonists of human D2 dopamine receptor. HEK293 T-REx D2 cells, calcium flux agonist mode. P14416. activation, % at 2 µM. AID 485358. hit rate 0.53% among 340,000;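 active means activation over 3 SD above normal in the single-dose calcium agonist read, cut at about 30% in these data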; further: 0% is about no effect
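Agonism is scored from calcium flux in a force-coupled, inducible HEK293 cell line expressing D2, read kinetically for 180 s after compound addition against dopamine controls.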
LDHA inh = blocks human lactate dehydrogenase A | P00338 | purified LDHA, NADH/diaphorase-resazurin fluorescence; stronger effect = lower value | activity change, % (values are at about 110 or 230 µM) | hit rate 0.15% among 480,000; in the data active means activity change below about -30%; inconclusive means mostly about -25% to -30%;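 further: plate controls were DMSO wells for no effect and wells without enzyme for full effect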
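Remaining NADH was detected by diaphorase (0.133 mg/mL) converting 37 µM resazurin to fluorescent resorufin, read at 0 and 20 minutes. The preceding 5-minute room-temperature reaction used 2 nM LDHA, 0.2 mM sodium pyruvate and 0.06 mM NADH at pH 7.4.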
D2 antagonist = antagonizes the human D2 dopamine receptor. inhibition, % at 10 µM. AID 485344. HEK293 TREx D2 cells, calcium flux, dopamine EC80. P14416. hit rate 2% among 340,000; in the data active means inhibition above about 30%; inactive means below that, where a call was filed; further: 0% is about no effect
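Inhibition of EC80 dopamine-driven calcium flux, recorded kinetically, defines activity here; cells are a tetracycline-induced HEK293 T-REx line expressing force-coupled D2.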
D3 ag = D3 receptor agonism confirmed, beta-arrestin readout; shares compounds with D2 ag-2; DiscoveRx D3 beta-arrestin cells, luminescence, 90 min; Potency, µM (top dose mostly 76.9 µM), without a hit: top-dose activation, usual class: activators; hit rate 4% among 2,300; AID 720506;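 further: potency means the concentration at half of the fitted maximal effect; 100% = dopamine control response; nearly all actives have a fitted effect of over 70% in size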
Target sequence (P35462 whole entry, looked up): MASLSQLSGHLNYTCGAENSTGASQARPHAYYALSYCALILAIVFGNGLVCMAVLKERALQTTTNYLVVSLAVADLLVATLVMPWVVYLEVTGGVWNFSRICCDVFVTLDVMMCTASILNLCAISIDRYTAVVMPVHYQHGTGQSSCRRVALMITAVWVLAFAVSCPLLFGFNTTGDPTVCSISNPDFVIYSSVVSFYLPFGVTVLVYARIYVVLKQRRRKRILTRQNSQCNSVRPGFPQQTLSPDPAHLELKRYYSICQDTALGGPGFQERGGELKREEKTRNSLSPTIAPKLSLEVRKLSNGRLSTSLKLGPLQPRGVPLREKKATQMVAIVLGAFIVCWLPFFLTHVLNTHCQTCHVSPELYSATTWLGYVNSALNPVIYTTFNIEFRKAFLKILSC
D2 ag-3 = D2 receptor agonism, beta-arrestin counterscreen; shares compounds with D2 ag-2; DiscoveRx PathHunter D2 beta-arrestin, luminescence, 90 min; response scale: percent relative to full dopamine signal; Potency, µM (titrated, usually from 76.9 µM), for the others: at the highest dose activation, most hits filed as activators; hit rate 5.9% among 2,300; AID 720507; further: potency means the concentration at half of the fitted maximal effect; % of control where 0% means no effect; nearly all actives have a fitted effect of over 70% in size
An asterisk follows results filed as active; ? = inconclusive; nt = no result shown; ! = repeats disagree. Unless noted, the call rests on the fitted dose curve; in most records, active means well fitted activation curve with a large enough effect; inconclusive means small, poorly fitted or top-dose-only effect; inactive means flat fitted curve, though single readings scatter.

SMILES | D2 PAM-1 | D2 PAM-2 | D2 ag-1 | D2 ag-2 | LDHA inh | D2 antagonist | D3 ag | D2 ag-3
CC(C)c1onc(C(=O)Nc2cccc(O)c2)c1[N+](=O)[O-] | -9.0 | 6.0 | 9.3 | 0.2 | -6.0 | 6.9 | nt | nt
COc1ccc(CC(=O)NC(C)c2nnc(SCC(=O)c3ccc(F)cc3)n2C)cc1 (stereo not drawn) | nt | nt | nt | nt | -2.4 | nt | nt | nt
O=C(NCCOC(=O)c1ccc(C(=O)OCCNC(=O)c2cccnc2)s1)c1cccnc1 | -28.2 | -2.0 | -4.8 | 69.2* | -9.0 | 28.8 | -7.6% | -3.7%
CCOC(=O)N1CCN(C/C(Cl)=C/c2ccccc2)CC1 | -21.3 | 2.3 | ? | 48.7* | -22.3 | 7.6 | -0.7% | 15.7%
Fc1ccc(N2CCN(C3=Nc4cccc5cccc3c45)CC2)cc1 | -0.9 | -17.7 | -3.4 | -3.5 | 4.0 | 8.2 | nt | nt
CSc1cccc(NC(=O)C(C)Br)c1 (stereo not drawn) | nt | nt | nt | nt | -11.3 | nt | nt | nt
CN(C)S(=O)(=O)c1cccc(NC(=O)CSc2ncnc3ccccc23)c1 | nt | 5.0 | 12.9 | nt | -13.1 | nt | ? | ?
C/C=C/Cn1c(SCCCCC)nc2c1c(=O)[nH]c(=O)n2C | nt | nt | nt | nt | 6.7 | nt | nt | nt
O=C(Cc1ccc(Cl)cc1)Nc1nc2c(s1)CCCC2 | nt | nt | nt | nt | 7.7 | nt | nt | nt
COc1cccc(C(=O)NC2CC3CCCC(C2)N3Cc2ccc(F)cc2)c1 (stereo not drawn) | nt | -22.4 | -1.0 | nt | -6.8 | nt | nt | nt
CCN1CCN(Cc2cccc(Oc3ccc(Cl)cc3)c2)CC1 | 4.8 | -28.7 | -1.9 | 0.5 | -4.3 | 13.9 | nt | nt
CCOC(=O)N1CCc2[nH]c3ccc(C)cc3c2C1 | 21.5 | -12.9 | 3.4 | 29.4 | -2.5 | -15.6 | -7.8% | 0.3%
CCc1ccc(C(=O)c2sc(Nc3cccc(Cl)c3)nc2N)cc1 | nt | nt | nt | nt | 0.6 | nt | nt | nt
CCOc1cccc2sc(Cl)nc12 | 1.0 | -8.1 | -1.0 | 0.2 | -1.6 | 7.6 | nt | nt
NC(=O)CSc1nccn1Cc1ccccc1 | 0.6 | -1.9 | -1.3 | 0.4 | 2.1 | 44.8* | -2.5% | -1.0%
CN(C)S(=O)(=O)c1ccc(N2CCCC2)c(C(=O)NNC(=O)COc2cccc(F)c2)c1 | 2.3 | -4.1 | -1.2 | -0.2 | 1.2 | 23.7 | -6.6% | 0.2%
Cc1cccc(N2CCN(Cc3nc(CC4CC4)no3)CC2)n1 | -10.1 | -3.6 | 1.9 | 29.7 | -1.6 | -33.5 | -5.2% | -4.5%
CC(=O)Nc1ccc(NC(=O)c2cnn(-c3ccccc3F)c2C)cc1C | nt | nt | nt | nt | 0.3 | nt | nt | nt
Cc1ccc(C)c(N2CCN(C(=O)C3CCN(c4nnc(-n5c(C)ccc5C)s4)CC3)CC2)c1 | nt | nt | nt | nt | -7.4 | nt | nt | nt
N#Cc1c(/N=C/c2ccc(-c3ccc(C(=O)O)c(Cl)c3)o2)sc2c1CCCC2 | -11.8 | 14.5 | ? | 45.3* | -6.0 | -3.5 | 39.8µM* | ?
O=C(/C=C/C=C/c1ccco1)c1ccc(N2CCOCC2)cc1 | nt | nt | nt | nt | 2.7 | nt | nt | nt
N#Cc1c(/N=C\c2ccc(O)c([N+](=O)[O-])c2)sc2c1CCCC2 | -22.9 | 20.3 | ? | 66.6* | 0.2 | 17.6 | ? | 12.9%
c1ccc(N2CCN(Cc3cn4cccnc4n3)CC2)cc1 | -24.0 | -4.5 | 0.0 | 53.0* | -1.2 | 48.5* | 1.3% | 23.2%
N#CCC(=O)NCCCc1ccccc1 | -4.6 | -4.4 | -3.8 | 41.3* | -3.6 | 5.9 | -6.1% | -5.1%
CCOC(=O)CSc1nnc2n1C(C)(C)Cc1ccccc1-2 | 3.6 | 8.3 | 4.5 | nt | -19.0 | nt | nt | nt
COc1cc(CN2CCC(C(=O)N3CCN(c4ccccc4F)CC3)CC2)cc(OC)c1O | 0.4 | -13.3 | 2.2 | 1.1 | 10.6 | 33.7* | 11.8% | 10.7%
CC1=C(C(=O)Nc2ccccc2F)C(c2ccco2)C(C#N)=C(SCC(=O)NC(C)(C)C)N1 (stereo not drawn) | nt | nt | nt | nt | 9.1 | nt | nt | nt
